Data on seven sequences can be found in publication PMC11006913.

Holding throughout (experiment): PBM; 200 nM protein, PBS
Holding throughout (details): dsDNA, one strand shown

Assay [1] addresses HOXB9 (Homo sapiens, UniProt P17482 171-250, T197M).
Assay [2] has as its target HOXC9 (Homo sapiens, UniProt P31274 178-260, K195R).
For assay [3], the target named is HOXC10 (Homo sapiens, UniProt Q9NYD6 254-340).
In assay [4] the target is HOXB9 (Homo sapiens, UniProt P17482 171-250).
Assay [5] has as its target HOXC9 (Homo sapiens, UniProt P31274 178-260).
For assay [6], the target named is HOXD13 (Homo sapiens, UniProt P35453 263-343, T313R).
Assay [7] has as its target HOXC9 (Homo sapiens, UniProt P31274 178-260, R193K).
In assay [8] the target is HOXD13 (Homo sapiens, UniProt P35453 263-343).
Assay [9] concerns the target HOXC10 (Homo sapiens, UniProt Q9NYD6 254-340, K271E).
Assay [10] has as its target HOXD13 (Homo sapiens, UniProt P35453 263-343, T313A).
In assay [11] the target is HOXB9 (Homo sapiens, UniProt P17482 171-250, R186Q).
Assay [12] deals with HOXC9 (Homo sapiens, UniProt P31274 178-260, R222W).
Assay [13] deals with ALX4 (Homo sapiens, UniProt Q9H161 200-286).
In assay [14] the target is ALX4 (Homo sapiens, UniProt Q9H161 200-286, Q225E).
Assay [15] deals with HOXA2 (Homo sapiens, UniProt O43364 129-215, R185T).
For assay [16], the target named is HOXA2 (Homo sapiens, UniProt O43364 129-215, R185K).
For assay [17], the target named is HOXA2 (Homo sapiens, UniProt O43364 129-215, Y150S).
For assay [18], the target named is HOXA2 (Homo sapiens, UniProt O43364 129-215).
Chain of HOXA2 (Homo sapiens, UniProt O43364 129-215) (O43364 129-215): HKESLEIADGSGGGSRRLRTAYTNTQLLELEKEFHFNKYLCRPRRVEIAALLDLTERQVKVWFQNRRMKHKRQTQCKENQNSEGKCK

Chain of HOXC10 (Homo sapiens, UniProt Q9NYD6 254-340) (Q9NYD6 254-340): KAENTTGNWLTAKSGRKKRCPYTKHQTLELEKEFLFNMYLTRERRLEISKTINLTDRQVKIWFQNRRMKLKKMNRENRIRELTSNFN
Chain of HOXB9 (Homo sapiens, UniProt P17482 171-250) (P17482 171-250): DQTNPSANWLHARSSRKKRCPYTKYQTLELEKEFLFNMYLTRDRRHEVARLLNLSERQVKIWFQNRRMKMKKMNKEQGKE
Chain of HOXC9 (Homo sapiens, UniProt P31274 178-260, R193K) (P31274 178-260 R193K): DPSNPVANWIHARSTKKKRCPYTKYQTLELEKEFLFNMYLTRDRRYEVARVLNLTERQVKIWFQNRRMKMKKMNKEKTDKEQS
Chain of HOXC9 (Homo sapiens, UniProt P31274 178-260, K195R) (P31274 178-260 K195R): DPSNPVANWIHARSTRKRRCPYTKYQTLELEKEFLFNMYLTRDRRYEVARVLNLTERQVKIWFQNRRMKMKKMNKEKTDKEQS
Chain of HOXD13 (Homo sapiens, UniProt P35453 263-343) (P35453 263-343): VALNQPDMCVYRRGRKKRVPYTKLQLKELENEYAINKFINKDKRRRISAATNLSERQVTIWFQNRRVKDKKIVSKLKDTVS
Chain of HOXD13 (Homo sapiens, UniProt P35453 263-343, T313A) (P35453 263-343 T313A): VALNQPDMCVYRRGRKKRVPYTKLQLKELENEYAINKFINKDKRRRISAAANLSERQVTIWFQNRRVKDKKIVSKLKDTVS
Chain of HOXD13 (Homo sapiens, UniProt P35453 263-343, T313R) (P35453 263-343 T313R): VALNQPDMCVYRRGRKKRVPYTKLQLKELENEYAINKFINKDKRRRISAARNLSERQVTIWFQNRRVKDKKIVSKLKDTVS
Chain of HOXB9 (Homo sapiens, UniProt P17482 171-250, R186Q) (P17482 171-250 R186Q): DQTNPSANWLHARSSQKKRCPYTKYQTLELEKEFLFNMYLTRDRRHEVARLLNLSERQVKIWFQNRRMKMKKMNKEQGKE
Chain of HOXC9 (Homo sapiens, UniProt P31274 178-260, R222W) (P31274 178-260 R222W): as the sequence (P31274 178-260 R193K) above, with K16R, R45W counted along it
Chain of HOXB9 (Homo sapiens, UniProt P17482 171-250, T197M) (P17482 171-250 T197M): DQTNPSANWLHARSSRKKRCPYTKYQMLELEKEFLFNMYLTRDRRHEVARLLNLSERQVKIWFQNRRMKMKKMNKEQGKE
Chain of HOXC10 (Homo sapiens, UniProt Q9NYD6 254-340, K271E) (Q9NYD6 254-340 K271E): as the sequence (Q9NYD6 254-340) above, with K18E counted along it
Chain of HOXC9 (Homo sapiens, UniProt P31274 178-260) (P31274 178-260): as the sequence (P31274 178-260 R193K) above, with K16R counted along it
Chain of ALX4 (Homo sapiens, UniProt Q9H161 200-286, Q225E) (Q9H161 200-286 Q225E): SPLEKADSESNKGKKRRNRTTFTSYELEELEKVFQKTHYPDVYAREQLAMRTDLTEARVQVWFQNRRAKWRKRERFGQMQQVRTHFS
Chain of HOXA2 (Homo sapiens, UniProt O43364 129-215, R185T) (O43364 129-215 R185T): as the sequence (O43364 129-215) above, with R57T counted along it
Chain of ALX4 (Homo sapiens, UniProt Q9H161 200-286) (Q9H161 200-286): as the sequence (Q9H161 200-286 Q225E) above, with E26Q counted along it
Chain of HOXA2 (Homo sapiens, UniProt O43364 129-215, Y150S) (O43364 129-215 Y150S): as the sequence (O43364 129-215) above, with Y22S counted along it
Chain of HOXA2 (Homo sapiens, UniProt O43364 129-215, R185K) (O43364 129-215 R185K): as the sequence (O43364 129-215) above, with R57K counted along it

On to CATAAAAC, for which the binding signal in [1] was 9.89 upbm affinity estimate (log intensity, higher = more binding, comparable within an allelic series); in [2], 12.9 upbm affinity estimate (log intensity, higher = more binding, comparable within an allelic series); in assay [3], 12.6 upbm affinity estimate (log intensity, higher = more binding, comparable within an allelic series); in assay [4], 12.4 upbm affinity estimate (log intensity, higher = more binding, comparable within an allelic series); in assay [5], 13.1 upbm affinity estimate (log intensity, higher = more binding, comparable within an allelic series); in assay [6], 10.7 upbm affinity estimate (log intensity, higher = more binding, comparable within an allelic series). Besides, the binding signal was 13 upbm affinity estimate (log intensity, higher = more binding, comparable within an allelic series) in assay [7]; 12 upbm affinity estimate (log intensity, higher = more binding, comparable within an allelic series) in assay [8]; 11.9 upbm affinity estimate (log intensity, higher = more binding, comparable within an allelic series) in assay [9]; 11.7 upbm affinity estimate (log intensity, higher = more binding, comparable within an allelic series) in [10]; 12.1 upbm affinity estimate (log intensity, higher = more binding, comparable within an allelic series) in assay [11]; 11.3 upbm affinity estimate (log intensity, higher = more binding, comparable within an allelic series) in assay [12].
Regarding GCCATAAA, the binding signal was 9.72 upbm affinity estimate (log intensity, higher = more binding, comparable within an allelic series) in assay [1]; 12.7 upbm affinity estimate (log intensity, higher = more binding, comparable within an allelic series) in assay [2]; 12.4 upbm affinity estimate (log intensity, higher = more binding, comparable within an allelic series) in [3]; 12.2 upbm affinity estimate (log intensity, higher = more binding, comparable within an allelic series) in assay [4]; 12.9 upbm affinity estimate (log intensity, higher = more binding, comparable within an allelic series) in assay [5]; 10.7 upbm affinity estimate (log intensity, higher = more binding, comparable within an allelic series) in [6]. In addition, the binding signal in assay [7] is 12.9 upbm affinity estimate (log intensity, higher = more binding, comparable within an allelic series); in assay [8], 11.9 upbm affinity estimate (log intensity, higher = more binding, comparable within an allelic series); in assay [9], 11.8 upbm affinity estimate (log intensity, higher = more binding, comparable within an allelic series); in assay [10] it was 11.7 upbm affinity estimate (log intensity, higher = more binding, comparable within an allelic series); in assay [11], 11.9 upbm affinity estimate (log intensity, higher = more binding, comparable within an allelic series); in [12] it was 10.9 upbm affinity estimate (log intensity, higher = more binding, comparable within an allelic series).
Turning to CATAAAAA, the binding signal in [1] was 9.93 upbm affinity estimate (log intensity, higher = more binding, comparable within an allelic series); in [2] it was 12.8 upbm affinity estimate (log intensity, higher = more binding, comparable within an allelic series); in assay [3], 12.6 upbm affinity estimate (log intensity, higher = more binding, comparable within an allelic series); in assay [4] it was 12.4 upbm affinity estimate (log intensity, higher = more binding, comparable within an allelic series); in assay [5], 13 upbm affinity estimate (log intensity, higher = more binding, comparable within an allelic series); in assay [6], 10.7 upbm affinity estimate (log intensity, higher = more binding, comparable within an allelic series). The binding signal was 13 upbm affinity estimate (log intensity, higher = more binding, comparable within an allelic series) in [7]; 11.8 upbm affinity estimate (log intensity, higher = more binding, comparable within an allelic series) in assay [8]; 12 upbm affinity estimate (log intensity, higher = more binding, comparable within an allelic series) in assay [9]; 11.6 upbm affinity estimate (log intensity, higher = more binding, comparable within an allelic series) in [10]; 12 upbm affinity estimate (log intensity, higher = more binding, comparable within an allelic series) in assay [11]; 11.4 upbm affinity estimate (log intensity, higher = more binding, comparable within an allelic series) in [12].
For CCTTGCAG, the binding signal was 8.52 upbm affinity estimate (log intensity, higher = more binding, comparable within an allelic series) in assay [1]; 9.62 upbm affinity estimate (log intensity, higher = more binding, comparable within an allelic series) in assay [2]; 7.87 upbm affinity estimate (log intensity, higher = more binding, comparable within an allelic series) in assay [13]; 8.04 upbm affinity estimate (log intensity, higher = more binding, comparable within an allelic series) in assay [14]; 8.41 upbm affinity estimate (log intensity, higher = more binding, comparable within an allelic series) in assay [4]; 9.66 upbm affinity estimate (log intensity, higher = more binding, comparable within an allelic series) in [5]. Further, the binding signal is 9.67 upbm affinity estimate (log intensity, higher = more binding, comparable within an allelic series) in assay [7]; 8.42 upbm affinity estimate (log intensity, higher = more binding, comparable within an allelic series) in [11]; 9.74 upbm affinity estimate (log intensity, higher = more binding, comparable within an allelic series) in [12].
Take CGCCACCG: the binding signal is 8.56 upbm affinity estimate (log intensity, higher = more binding, comparable within an allelic series) in assay [1]; 9.67 upbm affinity estimate (log intensity, higher = more binding, comparable within an allelic series) in assay [2]; 7.25 upbm affinity estimate (log intensity, higher = more binding, comparable within an allelic series) in assay [15]; 8.3 upbm affinity estimate (log intensity, higher = more binding, comparable within an allelic series) in assay [4]; 9.81 upbm affinity estimate (log intensity, higher = more binding, comparable within an allelic series) in assay [5]; 9.57 upbm affinity estimate (log intensity, higher = more binding, comparable within an allelic series) in [6]. In addition, the binding signal in [7] is 9.64 upbm affinity estimate (log intensity, higher = more binding, comparable within an allelic series); in [16] it was 10.5 upbm affinity estimate (log intensity, higher = more binding, comparable within an allelic series); in [8], 9.56 upbm affinity estimate (log intensity, higher = more binding, comparable within an allelic series); in assay [10], 9.65 upbm affinity estimate (log intensity, higher = more binding, comparable within an allelic series); in assay [11] it was 8.46 upbm affinity estimate (log intensity, higher = more binding, comparable within an allelic series); in [12], 9.73 upbm affinity estimate (log intensity, higher = more binding, comparable within an allelic series). For the same sequence, the binding signal was 10.7 upbm affinity estimate (log intensity, higher = more binding, comparable within an allelic series) in assay [17] and 7.41 upbm affinity estimate (log intensity, higher = more binding, comparable within an allelic series) in assay [18].
Turning to AATAAAAC, the binding signal was 9.76 upbm affinity estimate (log intensity, higher = more binding, comparable within an allelic series) in assay [1]; 12.3 upbm affinity estimate (log intensity, higher = more binding, comparable within an allelic series) in [3]; 10.6 upbm affinity estimate (log intensity, higher = more binding, comparable within an allelic series) in assay [14]; 11.8 upbm affinity estimate (log intensity, higher = more binding, comparable within an allelic series) in assay [4]; 10.9 upbm affinity estimate (log intensity, higher = more binding, comparable within an allelic series) in assay [6]; 11.9 upbm affinity estimate (log intensity, higher = more binding, comparable within an allelic series) in [8]. Also, the binding signal in assay [9] was 11.7 upbm affinity estimate (log intensity, higher = more binding, comparable within an allelic series); in assay [10], 11.6 upbm affinity estimate (log intensity, higher = more binding, comparable within an allelic series); in [11], 11.5 upbm affinity estimate (log intensity, higher = more binding, comparable within an allelic series); in assay [12], 11.2 upbm affinity estimate (log intensity, higher = more binding, comparable within an allelic series).
In the case of CCGCTCCG, the binding signal in [1] is 8.44 upbm affinity estimate (log intensity, higher = more binding, comparable within an allelic series); in assay [2], 9.63 upbm affinity estimate (log intensity, higher = more binding, comparable within an allelic series); in assay [4], 8.59 upbm affinity estimate (log intensity, higher = more binding, comparable within an allelic series); in assay [5], 9.73 upbm affinity estimate (log intensity, higher = more binding, comparable within an allelic series); in [7] it was 9.74 upbm affinity estimate (log intensity, higher = more binding, comparable within an allelic series); in [11] it was 8.66 upbm affinity estimate (log intensity, higher = more binding, comparable within an allelic series). For the same sequence, in [12], the binding signal was 9.7 upbm affinity estimate (log intensity, higher = more binding, comparable within an allelic series).
